Records with an inconclusive call do not appear. The source made the active and inactive calls. Calls follow the shape of the dose curve; as a rule, active = well fitted cell-killing curve with a large enough effect; inconclusive = small, poorly fitted or top-dose-only effect, or effect the other way; inactive = flat fitted curve, though single readings scatter.

This test deals with JEG-3. As to the kind of experiment: Primary qHTS to identify gynecologic anti-cancer compounds using libraries of approved drugs and bioactive compounds (AID 1345084). Also: nearly all actives have a fitted effect of over 55% in size. The note with it: Gynecologic cancer cell panel viability, ATPlite luminescence, 48 h; series mostly up to 57.5 µM. The method in brief:
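Cells, 1,000 per well, plated 16 h, then exposed 48 h at 37 C to compounds. Viability by ATPlite luminescence after 15 min at room temperature.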
(In general: qHTS replaces the single test concentration by a dilution series.)
On to `CCC(C)C(C)(COC(N)=O)COC(N)=O` (centres undefined), for which the call was inactive. To `CN1CCC(O)(c2ccc(F)cc2)C(C(=O)c2ccc(F)cc2)C1` (centres undefined) belongs “inactive”; to `CCC1(c2ccc(N)cc2)CCC(=O)NC1=O` (centres undefined), “inactive”. As to `C[C@]12Cc3cn[nH]c3C[C@@H]1CC[C@@H]1[C@@H]2CC[C@@]2(C)[C@H]1CC[C@]2(C)O`, the outcome was inactive. `[N-]=[N+]=CC(=O)OC[C@H](N)C(=O)O`: the compound was called inactive.

For `COc1cc(CCN)cc(OC)c1OC`, the result was inactive.

For `CCC(CC)(CNC(=O)CCCO)c1cccc(OC)c1`, the result was inactive.

Regarding `C=C(C)[C@H]1CN[C@H](C(=O)O)[C@H]1CC(=O)O`, the compound was called inactive. As for `C[C@]12CC[C@H]3[C@@H](CCC4=CC(=O)CC[C@@H]43)[C@@H]1CC[C@@H]2OC(=O)CCC1CCCCC1`, the outcome was inactive. As for `Nc1nc(N)nc(NC2CC2)n1`, the entry is “inactive”; as for `O=C1OC(CCN2CCCCC2)OC1(c1ccccc1)c1ccccc1` (centres undefined), “inactive”; as for `O=C1CN=C(c2ccccc2)c2cc([N+](=O)[O-])ccc2N1`, “inactive”.

On to `CN1CC[C@]23c4c5ccc(O)c4O[C@H]2[C@@H](O)C=C[C@H]3[C@H]1C5`, for which the compound was called inactive. Turning to `CN1C(=O)COc2c(C(=O)NC3CN4CCC3CC4)cc(Cl)cc21` (centres undefined), the compound was called inactive. As for `CC(C)(N)Cc1ccccc1Cl`, the outcome was inactive.

`CC(Cc1ccccc1)N(C)Cc1ccco1` (centres undefined): the outcome was inactive. Consider `Clc1cccc(SC2CCNCC2)n1`, for which the result was inactive. In the case of `C=CCC1(C(C)CC)C(=O)NC(=O)NC1=O` (centres undefined), the compound was classed as inactive. Consider `CCN[C@@H](C)Cc1ccccc1`, for which the call was inactive. For `Clc1ccccc1N1CCNCC1`, the result was inactive.

As to `O=C(O)CCCc1ccc(N(CCCl)CCCl)cc1`, the outcome was inactive. As for `C[C@]12CC[C@H]3[C@@H](CC[C@@]45O[C@H]4C(O)=C(C#N)C[C@]35C)[C@H]1CC[C@H]2O`, the compound was classed as inactive. To `O=c1[nH]c2ccccc2n1C1CCNCC1` belongs “inactive”; to `C=CCN1C[C@H](C)N([C@H](c2ccc(C(=O)N(CC)CC)cc2)c2cccc(OC)c2)C[C@H]1C`, “inactive”; to `c1ccc(N2CCNCC2)cc1`, “inactive”.

With `CCCOC(=O)c1cncn1C(C)c1ccccc1` (centres undefined), the compound was called inactive. With `C[C@]12CC[C@H]3[C@@H](CCC4=CC(=O)CC[C@@H]43)[C@@H]1CC[C@@H]2OC(=O)CCc1ccco1`, the result was inactive. To `CC(Cc1ccccc1)NCCn1cnc2c1c(=O)n(C)c(=O)n2C` (centres undefined) belongs “inactive”; to `C#CC(O)(C=CCl)CC` (centres undefined), “inactive”; to `CCc1cc2c(s1)-n1c(C)nnc1CN=C2c1ccccc1Cl`, “inactive”. For the compound `CC[N+]1(CC)CCC(OC(=O)C(O)(c2ccccc2)c2ccccc2)C1` (centres undefined), the result was inactive. With `CC(=O)C1CCOC1=O` (centres undefined), the call was inactive. Regarding `ClCCN1CCCC1`, the outcome was inactive.

Turning to `COc1c2c(cc3c1OCO3)CCN(C)C2`, the compound was classed as inactive.

The values above are taken from PubChem BioAssay (NCATS).
